Assay results as given in PubChem BioAssay AID1159580 (chemical genetic matrix, 2015).
In all, about 5,500 compounds went through this assay and about 2,000 (36%) were called active. Inconclusive results (about 18%) are left out. The list shows a part of the results. Unmarked numbers belong to inactive results. Cut-off read from the data, not from the text of the source: active = normalized growth mostly below about 0.91 (no sharp cut-off); inconclusive = no clear call, values can overlap the other calls; inactive = mostly above about 0.92.

Test: chemical genetic growth profiling, strain panel (AID 1159580);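 note: tested at 20 µM; growth read once vehicle control cultures reached saturation at 30 °C; 1 = growth at the plate median or of vehicle wells; lower values mean less growth of the strain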
Conditions: growth OD
[1] = S. cerevisiae deletion strains, locus YAL013W, strain DEP1, stronger effect = lower value
[2] = S. cerevisiae deletion strains, locus YBR229C, strain ROT2, stronger effect = lower value
[3] = S. cerevisiae deletion strains, locus YDL101C, strain DUN1, stronger effect = lower value
[4] = S. cerevisiae deletion strains, locus YDR150W, strain NUM1, stronger effect = lower value
[5] = S. cerevisiae deletion strains, locus YEL061C, strain CIN8, stronger effect = lower value
[6] = S. cerevisiae deletion strains, locus YGR078C, strain PAC10, stronger effect = lower value
[7] = S. cerevisiae deletion strains, locus YHR030C, strain SLT2, stronger effect = lower value
[8] = S. cerevisiae deletion strains, locus YHR087W, strain rtc3, stronger effect = lower value
[9] = S. cerevisiae deletion strains, locus YJL187C, strain SWE1, stronger effect = lower value
[10] = S. cerevisiae deletion strains, locus YJR043C, strain POL32, stronger effect = lower value
[11] = S. cerevisiae deletion strains, locus YJR075W, strain HOC1, stronger effect = lower value
[12] = S. cerevisiae deletion strains, locus YLR039C, strain RIC1, stronger effect = lower value
[13] = S. cerevisiae deletion strains, locus YLR058C, strain SHM2 (second series), stronger effect = lower value
[14] = S. cerevisiae deletion strains, locus YLR085C, strain ARP6, stronger effect = lower value
[15] = S. cerevisiae deletion strains, locus YLR262C, strain YPT6, stronger effect = lower value
[16] = S. cerevisiae deletion strains, locus YML094W, strain GIM5, stronger effect = lower value
[17] = S. cerevisiae deletion strains, locus YMR219W, strain ESC1, stronger effect = lower value
[18] = S. cerevisiae deletion strains, locus YMR263W, strain SAP30, stronger effect = lower value
[19] = S. cerevisiae deletion strains, locus YNL128W, strain TEP1, stronger effect = lower value
[20] = S. cerevisiae deletion strains, locus YNL153C, strain GIM3, stronger effect = lower value
[21] = S. cerevisiae deletion strains, locus YNL298W, strain CLA4 (second series), stronger effect = lower value
[22] = S. cerevisiae deletion strains, locus YNL322C, strain KRE1, stronger effect = lower value
[23] = S. cerevisiae deletion strains, locus YNR030W, strain Alg12, stronger effect = lower value
[24] = S. cerevisiae deletion strains, locus YPL055C, strain LGE1, stronger effect = lower value
[25] = S. cerevisiae deletion strains, locus YPL241C, strain CIN2, stronger effect = lower value
[26] = S. cerevisiae deletion strains, locus YPR135W, strain CTF4, stronger effect = lower value

In the case of O=C(CNc1cccc(Cl)c1)c1ccc(Cl)cc1, the normalized growth [1] is reported as 0.971, the normalized growth [2] is reported as 0.933 and the normalized growth (S. cerevisiae deletion strains, locus YCL061C, strain MRC1, stronger effect = lower value) is reported as 0.975. For the same compound, the normalized growth [3] was 0.952, the normalized growth (S. cerevisiae deletion strains, locus YDL134C, strain PPH21, stronger effect = lower value) was 0.948 and the normalized growth [4] was 0.89. The normalized growth [5] was 0.954, the normalized growth [6] was 0.945 and the normalized growth (S. cerevisiae deletion strains, locus YGR229C, strain SMI1, stronger effect = lower value) was 0.935 (active). For the same compound, the normalized growth [7] was 0.766, the normalized growth [8] was 0.923 and the normalized growth [9] was 0.933 (active). The normalized growth [10] was 0.98, the normalized growth [11] was 0.936 and the normalized growth [12] was 0.954. The normalized growth [13] was 0.953, the normalized growth [14] was 0.801 and the normalized growth [15] was 0.898. It also gave a normalized growth [16] of 0.938, a normalized growth [17] of 0.964 and a normalized growth [18] of 0.908. It also gave a normalized growth (S. cerevisiae deletion strains, locus YMR307W, strain GAS1, stronger effect = lower value) of 0.862, a normalized growth [19] of 0.973 and a normalized growth [20] of 0.97. For the same compound, the normalized growth [21] was 0.937, the normalized growth [22] was 0.951 and the normalized growth [23] was 0.89. The normalized growth [24] was 0.832, the normalized growth [25] was 0.899 and the normalized growth [26] was 0.824.

O=C1c2ccccc2C(=O)N1CNc1cccc(Cl)c1 gave a normalized growth [1] of 0.983, a normalized growth [2] of 1 and a normalized growth [3] of 0.972. The normalized growth [4] was 0.931, the normalized growth [5] was 0.986 and the normalized growth [6] was 0.963. It also gave a normalized growth [7] of 0.959, a normalized growth [8] of 1 and a normalized growth [9] of 1.01. The normalized growth [10] was 0.943, the normalized growth [11] was 0.951 and the normalized growth (S. cerevisiae deletion strains, locus YKL190W, strain CNB1, stronger effect = lower value) was 1.02. For the same compound, the normalized growth [12] was 1.01, the normalized growth [13] was 1 and the normalized growth [14] was 0.96. The normalized growth [15] was 0.98, the normalized growth [16] was 0.96 and the normalized growth [17] was 1. For the same compound, the normalized growth [18] was 0.984, the normalized growth [19] was 1 and the normalized growth [20] was 0.94. The normalized growth [21] was 0.943, the normalized growth [22] was 1.01 and the normalized growth [23] was 0.95. It also gave a normalized growth (S. cerevisiae deletion strains, locus YOL006C, strain TOP1, stronger effect = lower value) of 0.993, a normalized growth [24] of 0.978 and a normalized growth [25] of 0.971. The normalized growth [26] was 0.894 and the normalized growth (S. cerevisiae strains, strain wild type, stronger effect = lower value) was 1.01.
